“And” between values parts separate entries of the source, which are not always exact repeats. Identical values can stand only once. Hit rate of the full screen: of about 16,000 compounds, about 4,000 (25%) were called active. Another 26% or so got no clear call; they are omitted. The call rests on the fitted dose curve; in most records, active means well fitted curve in the direction sought with a large enough effect; inconclusive means small, poorly fitted or top-dose-only effect, or effect the other way; inactive means no such curve, though single readings can be large or run the other way. These entries were drawn from the full list. Where a structure was tested more than once in an assay, its records may differ in their call. Square brackets hold non-standard residues; d marks the D form. Peptide text beside a SMILES is read from it.
These molecules were tested against Cytochrome P450 2C9 (Homo sapiens) (UniProt P11712) (assay: Cytochrome panel assay with activity outcomes). Settings: recombinant CYP, pro-luciferin dealkylation, luminescence, p450-cyp2c9; series mostly up to 57.1 µM; activity, negative = inhibition: at the top concentration.
On the % scale 0 is the no-effect control and ±100 the full control effect.

Chain of Cytochrome P450 2C9 (Homo sapiens) (P11712 whole entry, looked up): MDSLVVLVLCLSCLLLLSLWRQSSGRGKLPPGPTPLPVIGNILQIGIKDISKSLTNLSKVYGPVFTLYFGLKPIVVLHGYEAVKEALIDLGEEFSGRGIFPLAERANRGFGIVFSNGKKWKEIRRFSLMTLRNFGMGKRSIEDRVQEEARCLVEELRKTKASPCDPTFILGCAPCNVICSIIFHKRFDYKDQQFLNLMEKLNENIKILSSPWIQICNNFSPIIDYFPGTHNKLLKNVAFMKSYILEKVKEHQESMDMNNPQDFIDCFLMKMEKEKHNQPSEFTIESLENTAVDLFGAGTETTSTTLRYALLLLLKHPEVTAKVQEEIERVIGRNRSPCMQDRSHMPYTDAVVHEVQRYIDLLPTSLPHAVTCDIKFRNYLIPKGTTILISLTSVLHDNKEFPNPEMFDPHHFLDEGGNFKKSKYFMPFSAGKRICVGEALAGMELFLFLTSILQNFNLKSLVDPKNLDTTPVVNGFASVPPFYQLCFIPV

Row | SMILES | activity, negative = inhibition | AC50
1 | O=C(Nc1ccccc1)N[C@H]1C[C@H](C(=O)O)Nc2cc(Cl)cc(Cl)c21 | -19.5% (inactive) | –
2 | CCNc1ncc2nc(-c3ccc(Cl)cc3)c(=O)n(C3CC3)c2n1 | 5.54% (inactive) | –
3 | CC(=O)OC[C@@H]1O[C@H](CCO/N=C(\C)CCN2CCCc3nc(C)c(C)cc32)C=C[C@@H]1OC(C)=O | -1.93% [at 11.4 µM] (inactive) | –
4 | Nc1c2c(=O)oc(-c3ccccc3)cc2nn1-c1ccccc1 | – | 10 µM (active)
5 | N#Cc1c(-c2ccc3c(c2)OCO3)ccn2nc(-c3cccc(C(F)(F)F)c3)nc12 | 6.23% (inactive) | –
6 | O=C(O)c1nc(-c2ccccc2)[nH]c1C(=O)O | -21.7% [at 11.4 µM] (inactive) | –
7 | O=C(c1ccncc1)N1CCC2(CC1)CN(c1ncccn1)C2 | -0.965% (inactive) | –
8 | Cc1oc(=O)c(NC(=O)c2ccccc2)cc1C(=O)c1ccccc1 | – | 12.6 µM (active)
9 | CC(=O)OC[C@@H]1O[C@@H](O/N=C2/C[C@@H](O)[C@@H](O)[C@@H]3[C@@H]4C(=O)N([C@@H](C)c5ccccc5)C(=O)[C@H]4CC[C@H]23)[C@H](OC(C)=O)[C@H](OC(C)=O)[C@@H]1OC(C)=O | 10.5% [at 11.4 µM] (inactive) | –
10 | COc1ccc2[nH]cc(CCNc3ncnc4ccc(-c5ccccc5C#N)cc34)c2c1 | – | 0.316 µM (active)
11 | CO[C@@H]1COC(=O)CCC[C@@H](C)[C@H](OC)COC(=O)CCC[C@H]1C | -7% [at 11.4 µM] (inactive) | –
12 | COc1cccc(Nc2ncc3nc(-c4cc(F)cc(F)c4)c(=O)n(CCC#N)c3n2)c1 | 3.68% (inactive) | –
13 | O=C(O)c1ccccc1NCn1c(=S)sc2ccccc21 | -5.72% [at 11.4 µM] (inactive) | –
14 | Cc1cc(C)cc(-n2c(O)c(C=NC3CCS(=O)(=O)C3)c3ccccc3c2=O)c1 (centres undefined) | – | 4.47 µM (active)
15 | CC(C)CN1CCCC2(CCN(S(=O)(=O)c3ccccc3)CC2)C1 | -5.62% (inactive) | –
16 | C/C(=N\NC(=O)Cc1ccc(Cl)cc1)c1ccccn1 | – | 14.1 µM (active)
17 | O=C(O)c1cc(S(=O)(=O)N2CCCCC2)ccc1F | -28% (inactive) | –
18 | CN(C)c1ncc2nc(CCc3ccccc3)c(=O)n(CCC#N)c2n1 | – | 15.8 µM (active)
19 | O=C(CSc1ccc(Cl)cc1)Nc1ccc(N2CCN(c3ccccc3)CC2)c(F)c1 | 5.76% (inactive) | –
20 | COc1ncnc(NS(=O)(=O)c2ccc(N)cc2)c1OC | 45.6% [at 25.6 µM] (inactive) | –
21 | COc1ccc(NC(=O)N2CCC3(CC2)CCN(S(=O)(=O)c2ccccc2)CC3)cc1 | – | inactive
22 | CN1CCN(CC(=O)N2c3ccccc3Sc3cc4ccccc4cc32)CC1 | 5.77% [at 11.4 µM] (inactive) | –
23 | CN(C)CCC=C1c2ccccc2CCc2ccccc21 | -10.9% (inactive) | –
24 | CC(C)OCCCNC(=O)C1CC(=O)N(C2CCCCCCC2)C1 (centres undefined) | -16.8% (inactive) | –

Row | SMILES | activity, negative = inhibition | AC50
25 | CNc1nc(-c2cccc(NS(C)(=O)=O)c2)nc2ccccc12 | 27.5% [at 2.29 µM] (inactive) | –
26 | C[C@@H]1O[C@H](O[C@@H]2[C@H](C)O[C@H](O[C@@H]3[C@H](C)O[C@H](O[C@H]4CC[C@]5(C)[C@@H](CC[C@@H]6[C@H]5C[C@@H](O)[C@]5(C)[C@@H](C7=CC(=O)OC7)CC[C@]65O)C4)C[C@@H]3O)C[C@@H]2O)C[C@H](O)[C@@H]1O | 25.1% [at 25.6 µM] (inactive) | –
27 | CN(C)c1ccc(-c2ccc3ncnc(NCc4ccccc4)c3c2)cc1 | -24.6% [at 2.29 µM] (inactive) | –
28 | CCN(CC)CC#CCC(C)(c1ccccc1)c1ccccc1 | – | 15.8 µM (active)
29 | Cc1ccc(NC(=O)C2CCN(S(C)(=O)=O)CC2)cc1 | 8.67% (inactive) | –
30 | O=c1[nH]c(=S)c2[nH]c(=O)n(-c3ccccc3)c2[nH]1 | -16.7% [at 11.4 µM] (inactive) | –
31 | O=C(CCc1ccc(O)cc1)c1c(O)cc(O)cc1O | – | 12.6 µM (active)
32 | Cc1ccc(-c2nnc(-c3ccc(NC(=O)c4cccs4)cc3)o2)cc1 | – | 5.01 µM (active)
33 | OC[C@@H]1O[C@@H](n2cnc3c(NC4CCCC4)ncnc32)[C@H](O)[C@H]1O | -16.1% (inactive) | –
34 | COc1cccc(-c2nccc(NCc3cccs3)n2)c1 | -26.6% [at 2.29 µM] (inactive) | –
35 | Cc1cccc(N2CCN(c3ccc(NC(=O)/C=C(/C(=O)O)c4ccccc4)cc3)CC2)c1 | -27% (inactive) | –
36 | COC(=O)C1CCC(C)(C(=O)Nc2ccccc2)C1(C)C (centres undefined) | – | 7.94 µM (active)
37 | CCOC(=O)N/N=C1/C[C@@H](O)[C@@H](O)[C@@H]2[C@@H]3C(=O)N(C4CCCCC4)C(=O)[C@H]3CC[C@H]12 | -8.52% [at 11.4 µM] (inactive) | –
38 | Cc1cccc(CNc2nc(-c3ccccc3CN(C)C)nc3ccccc23)c1 | -1.33% [at 2.29 µM] (inactive) | –
39 | COc1ccc(C(=O)N2CCC3(CCCN(Cc4ccncc4)C3)CC2)cc1 | – | 3.16 µM (active)
40 | O=C1CCCC=C1[C@@H](O)COCc1ccccc1 | 3.8% [at 11.4 µM] (inactive) | –
41 | CC1(C)CC2(CC(c3cccs3)c3cc(Cl)c(O)cc3O2)NC(=S)N1 (centres undefined) | – | 1 µM (active)
42 | c1ccc(CNc2ccnc(-c3ccc4c(c3)OCO4)n2)cc1 | -0.997% [at 2.29 µM] (inactive) | –
43 | O=C(COC(=O)c1cccnc1Nc1cccc(C(F)(F)F)c1)NCc1ccc2c(c1)OCO2 | – | 3.55 µM (active)
44 | COCc1c(C(N)=O)nnn1-c1nonc1N | -9.91% (inactive) | –
45 | CCCC(=O)n1nc(-c2cccnc2)nc1N | -36.4% (inactive) | –
46 | NC1=C2NC=N[C@@H]2N(C/C=C\c2ccccc2)C=N1 | 1.29% [at 11.4 µM] (inactive) | –
47 | O=C(NCCc1c[nH]c2ccccc12)[C@H]1C[C@@H]1[C@H](NP(=O)(c1ccccc1)c1ccccc1)c1ccccc1 | – | 2 µM (active)
48 | CC(Cc1ccccc1)C(=O)NCc1ccccn1 (centres undefined) | -5.93% (inactive) | –

Row | SMILES | activity, negative = inhibition | AC50
49 | OC(COCc1ccccc1)Cn1cnc2ccccc21 (centres undefined) | – | 12.6 µM (active)
50 | CN(C)c1ncc2nc(CCc3ccccc3)c(=O)n(Cc3cccs3)c2n1 | – | 15.8 µM (active)
51 | ON(CCc1ccncc1)Cc1ccccc1 | – | 3.98 µM (active)
52 | NCCCCNCCCN | – | inactive and 12.6 µM (active)
53 | COc1ccc(N(CC(=O)NCc2cccc(OC)c2)S(=O)(=O)c2c(C)noc2C)cc1 | – | 7.94 µM (active)
54 | CC(C)CO/N=C1/C[C@@H](O)[C@@H](O)[C@@H]2[C@@H]3C(=O)N([C@@H](C)c4ccccc4)C(=O)[C@H]3CC[C@H]12 | -8.59% [at 11.4 µM] (inactive) | –
55 | CNc1cc(OC)c(C(=O)N[C@@H]2CCN(Cc3ccccc3)[C@H]2C)cc1Cl | -7.74% (inactive) | –
56 | CN(C)C(=O)c1ccc(-c2cncnc2NCCc2cnc[nH]2)cc1 | -10.2% [at 2.29 µM] (inactive) | –
57 | CN1c2ccccc2C(O)=C(C(=O)Nc2ccccc2)S1(=O)=O | – | 2.82 µM (active)
58 | O=C(O)CCC(=O)c1ccc2ccc3cccc4ccc1c2c34 | 4.8% [at 11.4 µM] (inactive) | –
59 | CCOC(=O)C1=C(c2ccccc2)OC(N)=C(C#N)C1c1ccc(Cl)s1 (centres undefined) | 3.95% (inactive) | –
60 | Cc1ncc([N+](=O)[O-])n1CC(C)O (centres undefined) | 10% (inactive) | –
61 | CCOC(=O)c1c(C)c(C)n2c1NC(=O)C2 | -2.03% [at 11.4 µM] (inactive) | –
62 | COc1ccc(CCN(C(=O)C(F)(F)F)C(C(=O)NC2CCCC2)c2cccs2)cc1 (centres undefined) | – | 3.16 µM (active)
63 | Cc1cc(C)c(S(=O)(=O)Nc2cccc(C(F)(F)F)c2)c(C)c1 | -21.9% (inactive) | –
64 | N=C(N)SCc1nc(-c2ccc(Cl)cc2)no1 | – | 3.98 µM (active)
65 | Cc1cccc(Nc2cc(Cl)nc(SCC(=O)O)n2)c1C | – | inactive
66 | COc1cc(/C=C(\C#N)C(=O)c2ccc(O)c(O)c2)cc(I)c1O | – | 0.501 µM (active)
67 | Cc1cccc(NC(=O)CSc2nc3nc(C)cc(C)c3c(=O)[nH]2)c1 | – | 7.94 µM (active)
68 | NC(=O)N1c2ccccc2C=Cc2ccccc21 | -13.6% [at 25.6 µM] (inactive) | –
69 | O=C1[C@@H]2[C@H]3[C@H](O)[C@H](O)C/C(=N/OCc4ccccc4)[C@H]3CC[C@H]2C(=O)N1c1ccc(F)cc1F | 12.6% [at 11.4 µM] (inactive) | –
70 | NCC(=O)N[C@H](CO)C(=O)O (H-Gly-[dS]-OH) | 12.1% [at 11.4 µM] (inactive) | –
71 | Cn1cnc2c(NC3CCCC3)ncnc21 | 1.38% (inactive) | –
72 | Cn1ncc([N+](=O)[O-])c1C(=O)N1CCOCC1 | 3.73% (inactive) | –

Row | SMILES | activity, negative = inhibition | AC50
73 | O=c1onc2n1-c1cc(Br)ccc1OC2 | -8.5% (inactive) | –
74 | CC1=CC(=C2C(=O)c3ccccc3C2=O)C=C(C)O1 | – | 2.51 µM (active)
75 | Cc1ccc(C)c(Cn2cnc3c(cnn3C(C)(C)C)c2=O)c1 | – | 8.91 µM (active)
76 | O=C(NCCN1CCOCC1)c1csc2c1CCCCC2 | 24.6% (inactive) | –
77 | CCOC(=O)C1CN(S(=O)(=O)c2cccc(C(F)(F)F)c2)c2cc(CC(=O)OC)ccc2O1 (centres undefined) | – | 6.31 µM (active)
78 | CC(C)n1c(=O)c2c(O)cc(=O)oc2c2ccccc21 | -4.52% (inactive) | –
79 | CO[C@@H]1COC(=O)CCC[C@@H](C)[C@H](OC)COC(=O)[C@H](Cc2ccccc2)NC(=O)C/C=C\[C@H]1C | -2.4% [at 11.4 µM] (inactive) | –
80 | CCCNC(=O)c1cc2c(C(F)(F)F)nn(C)c2s1 | -27.8% (inactive) | –
81 | Cc1cc(C)c2nc(-c3ccccn3)cc(C(=O)Nc3ccc(S(=O)(=O)Nc4cc(C)on4)cc3)c2c1 | – | 7.08 µM (active)
82 | COc1ccc(-c2nc3cnc(N(C)C)nc3n(Cc3cccs3)c2=O)cc1 | 17.4% (inactive) | –
83 | CN1CCN(CCCNC(=O)c2ccc(CSCc3cccc(Cl)c3)o2)CC1 | -28.9% (inactive) | –
84 | N#C/C(=C\c1ccc(O)c(O)c1)C(=O)c1ccc(O)c(O)c1 | 11.7% (inactive) | –
85 | COc1ccc(NC(=O)N2CC3(CCN(C(=O)c4cnccn4)CC3)C2)cc1 | 7.59% (inactive) | –
86 | COc1cc(C2NC(=O)NC(O)(C(F)(F)F)C2C(=O)c2ccc(Cl)cc2)ccc1O (centres undefined) | -18.5% (inactive) | –
87 | Cc1cc(NC(=O)C2CCCC2)n(-c2nc3ccccc3[nH]2)n1 | – | 3.98 µM (active)
88 | CCNC(=S)N1CC(C)OC(C)C1 (centres undefined) | -4.79% (inactive) | –
89 | O=C(O)[C@@H]1[C@@H]2C[C@H]([C@@H](Br)[C@H]2N2C(=O)CCC2=O)[C@@H]1C(=O)O | 8.14% [at 11.4 µM] (inactive) | –
90 | CCN(Cc1ccccc1)Cc1cccc([N+](=O)[O-])c1 | – | 10 µM (active)
91 | Cc1cnc(CNc2ncncc2-c2ccccc2CN(C)C)cn1 | 20.8% [at 2.29 µM] (inactive) | –
92 | O=C(c1cccc(F)c1)N1CCC[C@@]2(CCN(c3ccccc3)C2)C1 | 4.38% (inactive) | –
93 | N#Cc1c(NC(=O)C2CC(c3ccccc3Cl)=NO2)sc2c1CCC2 (centres undefined) | – | 0.708 µM (active)
94 | COc1ccc(NS(=O)(=O)c2ccc(I)cc2)cc1N1CCN(C)CC1 | -14% (inactive) | –

— PubChem BioAssay AID1851 (National Center for Advancing Translational Sciences (NCATS), 2009)
